The source of these data is PubChem BioAssay (EPA / NIEHS).

Each structure is given as a SMILES string. Inconclusive results are not listed. Calls of active or inactive are those of the source. How the source made its calls: active means hit-call score of the fitted dose curve at least 0.9, where 1 is the maximum; inconclusive means response in the unintended direction; inactive means score below 0.9.

The nature of the assay: ACEA_ER_AUC_viability: ACEA Biosciences xCELLigence Real-Time Cell Analysis on Estrogen Receptor Agonism for Viability (AID 2283782).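 Further: continuous compound exposure with impedance area under curve over 80 h; hit means loss of impedance signal meaning reduced cell growth or viability.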 The gist of the method:
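T-47D human breast cells in phenol red-free RPMI1640 with 10% charcoal-stripped FBS were dosed with an 8-point 1:4 dilution series from 100 uM top final concentration, in duplicate. Impedance-based growth was followed for 80 h; AUC analysed versus DMSO.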
Turning to `CC(=O)c1c(C)c([N+](=O)[O-])c(C(C)(C)C)c([N+](=O)[O-])c1C`, the compound was classed as inactive.

Regarding `CC(C)(CO)[C@@H](O)C(=O)NCCC(=O)O`, the outcome was inactive.

Consider `COC(=O)c1ccc(C)cc1C1=NC(C)(C(C)C)C(=O)N1` (stereo unspecified) (tested in a mixture with another compound), for which the call was inactive.

Turning to `C=C(CC(=O)O)C(=O)O`, the compound was classed as inactive.

Take `CS(C)=O`: the outcome was inactive.

With `C=CC(C)(O)CCC=C(C)C` (stereo unspecified), the call was inactive.

As for `COC(C)(C)CCCC(C)CC=O` (stereo unspecified), the AC50 was 50 µM (active).

On to `CCCCCCCC/C=C\CCCCCCCC(=O)OCC`, for which the compound was classed as inactive.

For `CCN(CC)C(=O)N(CC)CC`, the result was inactive.

For `C=CCCCCCCCCCC`, the compound was classed as inactive.

In the case of `C=C(C)C(=O)OCCOC1CC2CC1C1C=CCC21` (stereo unspecified), the AC50 was 48.6 µM (active).

The AC50 is the midpoint of the concentration-response curve, whichever way the signal moves.
